This is a sample that favours compounds with a hit; in the whole collection about 2% have one here.
FUS yeast rescue: suppressors of FUS proteinopathy in yeast | S. cerevisiae FUS-expressing, growth rescue, OD600, 24 h | Potency, µM (top dose mostly 76.6 µM), usual class: activators | 0.24% of 390,000 active | AID 1347120; note: nearly all actives have a fitted effect of over 55% in size
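FUS-expressing yeast, raffinose-pregrown, induced in 2% galactose minimal medium at OD 0.005; compounds in a dilution series, 24hr at 30C. Growth restoration read as absorbance at 600 nm. CP55940 positive control, DMSO negative.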
LDHA block: inhibitors of human lactate dehydrogenase A | P00338 | purified LDHA, NADH/diaphorase-resazurin fluorescence; active compounds read low | activity change, % (values are at about 110 or 230 µM) | 0.15% of 480,000 active; in the data active = activity change below about -30%; inconclusive = mostly about -25% to -30%
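Human LDH5 at 2 nM final in Tris HCl pH 7.4 with 0.06 mM NADH and 0.2 mM pyruvate, reacted 5 minutes at room temperature. Remaining NADH coupled via diaphorase/resazurin; resorufin fluorescence read at 0 and 20 minutes, normalized to enzyme-free and DMSO wells.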
TDP-43 yeast inh: inhibitors of TDP-43 toxicity in yeast. TDP-43 expressing yeast growth rescue, BacTiter-Glo, 24 h. Potency, µM (titrated, usually from 46.1 µM), actives largely listed as activators. 1.8% of 410,000 active. AID 652104; note: nearly all actives have a fitted effect of over 50% in size
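Luminescence from BacTiter-Glo reports growth of TDP-43-expressing yeast after 24 hr at 30 deg C with compound. Cells were raffinose-pregrown to mid-log, then seeded in galactose medium at OD600=0.02.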
mIDH1 inhibitor: inhibitors of human mutant IDH1 R132H; IDH1-R132H enzyme, NADPH consumption, diaphorase/resazurin fluorescence; Potency, µM (series often up to 76.6 µM), most hits filed as inhibitors; 0.093% of 390,000 active; AID 602179; note: nearly all actives have a fitted effect of over 65% in size
Target sequence (O75874 whole entry R132H, stated change not applied): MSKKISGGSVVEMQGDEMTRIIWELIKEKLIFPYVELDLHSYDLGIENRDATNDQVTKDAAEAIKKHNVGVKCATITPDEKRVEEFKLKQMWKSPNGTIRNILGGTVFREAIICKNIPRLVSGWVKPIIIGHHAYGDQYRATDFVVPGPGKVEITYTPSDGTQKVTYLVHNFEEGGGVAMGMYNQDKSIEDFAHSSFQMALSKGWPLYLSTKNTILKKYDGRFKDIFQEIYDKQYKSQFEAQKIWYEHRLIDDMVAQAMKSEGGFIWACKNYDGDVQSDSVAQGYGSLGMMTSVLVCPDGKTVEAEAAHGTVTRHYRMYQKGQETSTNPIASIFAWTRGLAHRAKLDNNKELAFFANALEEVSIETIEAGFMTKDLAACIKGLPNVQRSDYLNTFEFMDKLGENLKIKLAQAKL
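IDH1-R132H (0.5 ug/mL dispensed) in pH 7.5 Tris buffer was preincubated 30 min with compound, then given a substrate mix of 0.016 mM NADPH and 2 mM alpha-KG for 80 min at room temperature; remaining NADPH was read by diaphorase/resazurin fluorescence.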
aSyn rescue: inhibitors of alpha-synuclein toxicity in yeast; Potency, µM (titrated, usually from 46.1 µM), most hits filed as activators; 0.14% of 370,000 active; Yeast expressing alpha-synuclein, growth rescue, BacTiter-Glo, 24 h; AID 652106; note: nearly all actives have a fitted effect of over 65% in size
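Readout is rescue of growth in alpha-synuclein-expressing yeast, so inhibitors of toxicity appear as activators. Growth after 24 hr at 30 deg C in galactose medium is quantified by luminescence.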
Abeta yeast res: restores growth of yeast expressing A-beta42 peptide. AID 1347071. Potency, µM (series often up to 46.1 µM), hits mostly activators. 0.063% of 410,000 active. yeast expressing A-beta42, growth rescue, OD600, 48 h; response scale: 0% DMSO, 100% iron-clioquinol control; note: nearly all actives have a fitted effect of over 55% in size
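Yeast A-beta toxicity model in growth medium with pinned compounds, 48 h at 30 C; growth read as absorbance at 600 nm. Normalized to FeCl3/clioquinol equimolar mix (positive) and DMSO (negative).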
Hits are given with their value; n = inactive; u = inconclusive; x = not tested or not shown; [ ] = dose if it differs, or a comment. Unless noted, calls come from the whole dose curve; as a rule, active = well fitted curve in the direction sought with a large enough effect; inconclusive = small, poorly fitted or top-dose-only effect, or another doubt; inactive = no such curve, though single readings can be large; an effect the other way counts as inactive or inconclusive.

SMILES	FUS yeast rescue	LDHA block	TDP-43 yeast inh	mIDH1 inhibitor	aSyn rescue	Abeta yeast res
Cc1ccc(C)c(C(=O)CSc2nnnn2-c2cccnc2)c1	n	n	11µM	n	n	n
CC(=O)c1sc(Nc2cccc(C)c2)nc1C	n	n	7.08µM	n	n	n
Cc1cc(NC(=O)COC(=O)c2c(Cl)cccc2Cl)no1	n	n	16µM	n	n	n
Fc1ccc(Sc2cc(Cl)c(-c3ccccc3)nn2)cc1	n	n	16µM	n	n	n
Cc1cscc1-c1ccc(C(=O)Nc2c(C)cccc2C)o1	n	x	14µM	x	n	n
COc1ccc(OC)c(-n2c3c(cc(-c4nc(-c5ccc(Cl)cc5)cs4)c2=O)C(=O)CC(C)(C)C3)c1	n	n	n	1.3µM	x	n
O=C(COC(=O)c1ccccc1)Nc1ccccc1Br	n	n	n	n	n	n
N#C/C(=C/c1cccnc1)c1ccccc1	n	n	u	n	n	n
S=C(NCCc1ccccc1Cl)Nc1ccc(Cl)c(Cl)c1	x	n	x	x	x	x
COC(=O)c1cccc(NC(=O)c2cccc([N+](=O)[O-])c2)c1	n	n	13µM	n	n	n
COc1ccc(-c2csc(NC(=O)Cc3ccccc3F)n2)c(OC)c1	n	n	12.6µM	n	n	n
N#C/C(=C\c1ccc([N+](=O)[O-])cc1)c1ccccn1	n	n	13µM	n	n	n
Cc1c(Cl)cccc1NC(=O)COc1ncnc2ccc(Br)cc12	x	n	x	x	x	x
CCN(CC)S(=O)(=O)c1ccc(N(C)C)c(NS(=O)(=O)c2ccccc2C(F)(F)F)c1	x	n	x	x	x	x
O=C(NCc1ccccc1Br)c1ccc2c(c1)OCCO2	n	n	11.2µM	n	n	n
S=C(NCc1ccccn1)Nc1ccc(Cl)cc1Cl	n	n	11.2µM	n	n	n
CC12CN3CC(C)(CN(C1)C3c1ccc([N+](=O)[O-])o1)C2 (configuration not stated)	n	n	11.2µM	n	n	n
C=CCOC(=O)C(NC(=O)c1ccccc1)=C(C)C	x	n	x	x	x	x
COc1ccccc1-n1c(SCC(=O)O)nc2c(sc(=S)n2-c2ccc(Cl)c(C)c2)c1=O	u	n	n	n	n	n
N#Cc1cn(-c2ccccc2)nc1-c1ccco1	n	n	8.91µM	n	x	n
COc1cccc([C@@H]2CC=C(C(=O)O)[C@H](c3ccc(Br)cc3)N2S(=O)(=O)c2ccc(C)cc2)c1	n	n	35.5µM	n	n	n
COc1ccc(-c2nc(CSCC(=O)NCCCN3CCOCC3)c(C)o2)cc1OC	x	n	x	x	x	x
Cc1ccc(CC(=O)N(Cc2nc(-c3ccc(C)cc3)no2)C(C)C)cc1	n	n	25.1µM	n	x	n
Nc1ccc(N2CCN(c3ccccc3)CC2)c(F)c1	n	n	22µM	n	n	n
Cc1ccc(/C=N/Nc2cc(C)c3ccccc3n2)s1	x	n	x	x	x	x
SMILES	FUS yeast rescue	LDHA block	TDP-43 yeast inh	mIDH1 inhibitor	aSyn rescue	Abeta yeast res
Cc1ccc([C@@H]2CC=C(C(=O)O)[C@H](c3ccc(F)cc3)N2S(=O)(=O)c2ccc(C)cc2)cc1	n	n	n	n	n	n
CC1(C(=O)NCc2ccc3c(c2)OCO3)CCN1C(=O)C1(c2ccc(Cl)cc2)CC1 (configuration not stated)	n	n	25µM	x	n	n
CCOC(=O)N1CCC(NC(=O)c2cnn3c(C)c(Cc4cc(C)ccc4C)c(C)nc23)CC1	x	n	x	x	x	x
Cc1ccc(OCCN(C)Cc2cc(=O)oc3c(C)c(O)ccc23)cc1	x	n	x	x	x	x
C#CCOC(=O)c1cc(Cl)c(=O)n(Cc2ccc(Cl)cc2Cl)c1	n	n	20µM	n	n	n
CSCCC(c1nc2ccccc2[nH]1)n1c(=O)c(-c2cc3ccccc3[nH]2)nc2ccccc21 (configuration not stated)	n	n	17.8µM	x	n	u
CCOc1ccccc1Oc1c(C)oc2cc(OCC(=O)OC(C)(C)C)ccc2c1=O	x	n	x	x	x	x
O=C(Cc1ccccc1)N(Cc1cccnc1)c1nc2c(F)cc(F)cc2s1	n	n	17.8µM	n	x	n
COc1ccccc1CNS(=O)(=O)c1ccc2[nH]cc(C(=O)O)c(=O)c2c1	n	-56	n	n	n	n
Cc1ccccc1NC(=O)CCCSc1nc2ccccc2s1	x	n	12.6µM	n	n	n
COc1cc(/C=C/C(=O)OCc2cc(=O)oc3cc(C)ccc23)ccc1O	x	n	x	x	x	x
Cc1ccc(OCc2ccc(-c3nc(C#N)c(N4CCC(C(N)=O)CC4)o3)o2)cc1	x	n	x	x	x	x
COc1ccc(OC)c(C(=O)COC(=O)Cc2ccc(Cl)cc2)c1	x	n	x	x	x	x
OC(c1ccc(F)c(F)c1)c1nc(-c2ccccc2)cs1 (configuration not stated)	n	n	14.1µM	x	n	n
CCCCc1c(-c2cccc(Br)c2)ncn1CCc1ccccc1OC	n	n	25.1µM	x	n	n
Cc1ccc(/C=N/NC(=S)N2CCOCC2)cc1	x	n	22µM	n	n	u
Cc1ccccc1-c1nc(C#N)c(NCCN(C)C)o1	x	n	x	x	x	x
O=C(c1cc(-c2cccs2)on1)N1CCN(c2ccccc2)CC1	n	n	11µM	n	n	n
Cc1ccc(Nc2cc(C)nc3c(C)cc(C)c([N+](=O)[O-])c23)cc1	x	n	x	x	x	x
COc1cccc(-c2nnc(NC(=O)c3ccc(Cl)s3)o2)c1	n	n	10µM	n	u	u
CC(C)(C)c1ccc(S(=O)(=O)c2cnc(SCC(=O)Nc3ccc(F)c(Cl)c3)[nH]c2=O)cc1	n	-49	n	u	n	n
O=C(NCc1ccccn1)c1cc(-c2ccccc2Cl)nc2ccccc12	x	n	20µM	n	n	n
CCN(c1ccc(-c2csc(-c3cccs3)n2)cc1)S(C)(=O)=O	x	n	x	x	x	x
Cc1cccc(NC(=O)CSc2nnnn2-c2cccnc2)c1	n	n	n	n	n	n
CCOc1ccc(S(=O)(=O)NCCc2csc(-c3ccc(Cl)cc3)n2)cc1	u	n	22µM	n	x	n
SMILES	FUS yeast rescue	LDHA block	TDP-43 yeast inh	mIDH1 inhibitor	aSyn rescue	Abeta yeast res
Cc1cccc(C)c1-n1nnnc1C1c2ccccc2C(=O)N1CCc1ccccc1F (configuration not stated)	n	n	35µM	x	n	n
Cc1sc(NC(=O)CC(C)C)c(C#N)c1C	x	n	x	x	x	x
COc1ccc([C@H]2CC(=O)C=C(c3ccc(SC)cc3)C2)cc1	n	n	n	n	n	n
Cc1cccc2cc3c(N)c(C#N)sc3nc12	n	n	3.2µM	n	u	n
CCOc1cccc(NC(=O)C2CC(=O)N(CC)C(=Nc3ccc(F)cc3)S2)c1 (configuration not stated)	n	n	22.4µM	n	u	u
O=C(Nc1cccc(S(=O)(=O)N2CCCCC2)c1)[C@@H]1CCCN1S(=O)(=O)c1ccccc1C(F)(F)F	25µM	n	n	n	n	n
O=C(CSc1ccccc1)Nc1ccc(N2CCN(c3ccccc3)CC2)c(F)c1	n	n	n	n	n	n
Cc1cccc(Nc2nc(-c3ccc(O)c(O)c3)cs2)n1	n	n	n	n	n	n
COc1cc(O)c([C@@H](CC(=O)N2CC(C)CC(C)C2)c2ccc3c(c2)OCO3)c(OC)c1 (some centres not stated)	25µM	x	x	x	x	x
CCN1CCN(c2oc(COc3ccccc3F)nc2C#N)CC1	x	n	x	x	x	x
